Measurements reported in PubChem BioAssay AID1159580 (chemical genetic matrix, 2015).
In all, about 5,500 compounds went through this assay and about 2,000 (36%) were called active. Another 18% or so got no clear call; they are omitted. Cut-off read from the data, not from the text of the source: active = normalized growth mostly below about 0.91 (no sharp cut-off); inconclusive = no clear call, values can overlap the other calls; inactive = mostly above about 0.92. The list shows a part of the results.

Assay: chemical genetic growth profiling, strain panel (AID 1159580);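 note: tested at 20 µM; growth read once vehicle control cultures reached saturation at 30 °C; 1 = growth at the plate median or of vehicle wells; lower values mean less growth of the strain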
Conditions: growth OD
[1] = S. cerevisiae deletion strains, locus YAL013W, strain DEP1, active compounds read low
[2] = S. cerevisiae deletion strains, locus YBR229C, strain ROT2, active compounds read low
[3] = S. cerevisiae deletion strains, locus YDL101C, strain DUN1, active compounds read low
[4] = S. cerevisiae deletion strains, locus YDR150W, strain NUM1, active compounds read low
[5] = S. cerevisiae deletion strains, locus YEL061C, strain CIN8, active compounds read low
[6] = S. cerevisiae deletion strains, locus YGR078C, strain PAC10, active compounds read low
[7] = S. cerevisiae deletion strains, locus YHR030C, strain SLT2, active compounds read low
[8] = S. cerevisiae deletion strains, locus YHR087W, strain rtc3, active compounds read low
[9] = S. cerevisiae deletion strains, locus YJL187C, strain SWE1, active compounds read low
[10] = S. cerevisiae deletion strains, locus YJR043C, strain POL32, active compounds read low
[11] = S. cerevisiae deletion strains, locus YJR075W, strain HOC1, active compounds read low
[12] = S. cerevisiae deletion strains, locus YKL190W, strain CNB1, active compounds read low
[13] = S. cerevisiae deletion strains, locus YLR039C, strain RIC1, active compounds read low
[14] = S. cerevisiae deletion strains, locus YLR058C, strain SHM2 (second series), active compounds read low
[15] = S. cerevisiae deletion strains, locus YLR085C, strain ARP6, active compounds read low
[16] = S. cerevisiae deletion strains, locus YLR262C, strain YPT6, active compounds read low
[17] = S. cerevisiae deletion strains, locus YML094W, strain GIM5, active compounds read low
[18] = S. cerevisiae deletion strains, locus YMR219W, strain ESC1, active compounds read low
[19] = S. cerevisiae deletion strains, locus YMR263W, strain SAP30, active compounds read low
[20] = S. cerevisiae deletion strains, locus YMR307W, strain GAS1, active compounds read low
[21] = S. cerevisiae deletion strains, locus YNL153C, strain GIM3, active compounds read low
[22] = S. cerevisiae deletion strains, locus YNL298W, strain CLA4 (second series), active compounds read low
[23] = S. cerevisiae deletion strains, locus YNL322C, strain KRE1, active compounds read low
[24] = S. cerevisiae deletion strains, locus YNR030W, strain Alg12, active compounds read low
[25] = S. cerevisiae deletion strains, locus YPL055C, strain LGE1, active compounds read low
[26] = S. cerevisiae deletion strains, locus YPL241C, strain CIN2, active compounds read low
[27] = S. cerevisiae deletion strains, locus YPR135W, strain CTF4, active compounds read low

Measured: normalized growth

COC(=O)c1ccc(-c2ccc(Cl)cc2)s1
inactive: [3] 0.906 | [4] 0.893 | [9] 0.961 | [10] 0.927 | [17] 0.871 | [19] 0.893 | [25] 1.08 | S. cerevisiae strains, strain wild type, active compounds read low 0.928
active: [1] 0.898 | [2] 0.901 | S. cerevisiae deletion strains, locus YCL061C, strain MRC1, active compounds read low 0.858 | [5] 0.87 | [6] 0.914 | [7] 0.587 | [8] 0.909 | [11] 0.88 | [12] 0.913 | [13] 0.497 | [14] 0.907 | [15] 0.577 | [16] 0.435 | [18] 0.908 | [20] 0.629 | [21] 0.872 | [22] 0.79 | [23] 0.92 | [24] 0.869 | S. cerevisiae deletion strains, locus YOL006C, strain TOP1, active compounds read low 0.637 | [26] 0.83 | [27] 0.597

CCSc1sc(C(=O)OC)c(-c2ccc(Cl)cc2)c1C#N
inactive: [1] 1.01 | [2] 0.985 | [3] 1.02 | S. cerevisiae deletion strains, locus YDL134C, strain PPH21, active compounds read low 0.964 | [4] 1.06 | [5] 0.917 | [6] 0.995 | S. cerevisiae deletion strains, locus YGR229C, strain SMI1, active compounds read low 0.989 | [7] 0.989 | [8] 1 | [9] 0.983 | [10] 1.05 | [11] 0.968 | [12] 0.99 | [13] 1.01 | [14] 0.986 | [15] 0.817 | [16] 0.999 | [17] 0.946 | [18] 0.992 | [19] 1.07 | [20] 0.972 | [21] 0.994 | [22] 0.94 | [23] 0.99 | [24] 0.954 | [25] 1.08 | [26] 0.96 | [27] 1.01
